Source: PubChem BioAssay
Only some compounds are listed: those with a hit (about 7.5% of all), similar ones and a draw of the others.
ELG1 genotox = inducers of genotoxicity in HEK293T ELG1-luciferase cells; AID 504466; HEK293T ELG1-luciferase reporter, luminescence, 16 h; Potency, µM (doses to about 46 µM), inactives show at the top dose activity change, positive = activation, actives largely listed as activators; 330,000 compounds, 1.3% hits; further: % of control where 0% means no effect; nearly all actives have a fitted effect of over 60% in size
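After overnight (16 hr) compound treatment at 37 °C, ELG1-luciferase HEK293T cells were lysed with ONE-Glo; luminescence quantified 30 min later at room temperature.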
FLuc modulator = counter-screen for miR-21 project: firefly luciferase inhibitors or activators | P08659 | purified FLuc, Km substrates, luminescence inhibition | Potency, µM (highest dose often 57.5 µM), without a hit: top-dose activity change, negative = inhibition, hits mostly inhibitors | 360,000 compounds, 6.9% hits | AID 588342;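 further: plate controls were vehicle for no effect and reference inhibitor for full effect; nearly all actives have a fitted effect of over 55% in size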
Target sequence (P08659 whole entry, looked up): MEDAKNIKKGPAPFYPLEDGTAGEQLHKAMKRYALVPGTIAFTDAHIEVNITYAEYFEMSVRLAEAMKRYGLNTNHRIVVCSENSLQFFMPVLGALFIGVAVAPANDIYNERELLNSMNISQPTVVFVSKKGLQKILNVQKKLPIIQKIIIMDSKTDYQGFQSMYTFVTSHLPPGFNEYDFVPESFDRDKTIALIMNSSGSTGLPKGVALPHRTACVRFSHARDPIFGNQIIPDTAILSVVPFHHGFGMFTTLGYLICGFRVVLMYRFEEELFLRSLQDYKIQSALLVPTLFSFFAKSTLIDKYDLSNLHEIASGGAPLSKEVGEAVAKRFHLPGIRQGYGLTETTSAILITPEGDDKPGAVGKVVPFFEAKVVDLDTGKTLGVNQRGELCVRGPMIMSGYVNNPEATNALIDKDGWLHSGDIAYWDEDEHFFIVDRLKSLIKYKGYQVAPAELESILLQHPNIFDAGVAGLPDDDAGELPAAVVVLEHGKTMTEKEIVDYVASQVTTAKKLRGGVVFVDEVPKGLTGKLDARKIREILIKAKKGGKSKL
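Biochemical qHTS of compounds, final roughly 60 µM downward over six points, against 10 nM purified firefly luciferase using Km concentrations of substrates (10 uM D-luciferin, 10 uM ATP) in Tris acetate pH 7.5 buffer; luminescence output.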
SMN2 splice enh = increases expression of the SMN2 splice variant. HEK293 SMN2-luciferase splicing reporter, luminescence, 30-36 h. Potency, µM (series often up to 46.1 µM), without a hit: top-dose activity change, positive = activation, actives largely listed as activators. 210,000 compounds, 2.8% hits; further: % of control where 0% means no effect; nearly all actives have a fitted effect of over 55% in size
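qHTS luciferase splicing reporter: luminescence rises when SMN2 exon 7 is included in transfected HEK293 cells. Compound exposure lasted 30-36 h at 37C, with 4.5 mM final sodium butyrate as control, followed by a ONE-Glo read.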
Luc counter = blocks Kinase-Glo luciferase, a counter-screen artifact; Q27757; 200,000 compounds, 0.28% hits; Potency, µM (top dose mostly 38.3 µM), without a hit: top-dose activity change, negative = inhibition, usual class: inhibitors; Kinase-Glo luciferase, ATP luminescence, 8 min; further: on the % scale 0 is the no-effect control and ±100 the full control effect; nearly all actives have a fitted effect of over 60% in size
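Kinase-Glo luciferase light output from ATP and luciferin was measured with 10 uM ATP, within the enzyme's linear range. Buffer: 50 mM imidazole pH 7.2, 50 mM KCl, 7 mM MgCl2, 0.01% Tween 20, 0.05% BSA; luminescence read after 8 min at ambient temperature.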
NPC1 prom act = NPC1 promoter activation. Huh7 NPC1 promoter luciferase reporter, 24 h. Potency, µM (top dose mostly 9.22 µM), for inactives: top-dose activation, hits mostly activators. 320,000 compounds, 2.4% hits. AID 485313; further: % of control where 0% means no effect; nearly all actives have a fitted effect of over 60% in size
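Stably transfected Huh7 (NPC1 promoter→luciferase), 1500 cells/well in Opti-MEM + 10% FBS, 2 h settle, then compound 24 h at 37 °C. Luminescence after 10 min with Amplite reagent.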
Rab9 prom act = activators of Rab9 promoter; 320,000 compounds, 2.8% hits; AID 485297; Huh7 Rab9 promoter-luciferase reporter, luminescence, 24 h; Potency, µM (titrated, usually from 9.22 µM), for inactives: at the top dose activation, negative = inhibition, hits mostly activators; further: % of control where 0% means no effect; nearly all actives have a fitted effect of over 60% in size
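Huh7 cells stably carrying Rab9 promoter–luciferase reporter, plated 1500 cells/well, compound added after 2 h and incubated 24 h at 37 °C; luciferase luminescence then read after 10 min with detection reagent.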
An asterisk follows results filed as active; ? = inconclusive; / = not tested or not shown; ! = not confirmed by another sample; [ ] = dose if it differs, or a comment. The call rests on the fitted dose curve; in most records, active means well fitted curve in the direction sought with a large enough effect; inconclusive means small, poorly fitted or top-dose-only effect, or another doubt; inactive means no such curve, though single readings can be large; an effect the other way counts as inactive or inconclusive. Potency means the concentration at half of the fitted maximal effect.

SMILES	ELG1 genotox	FLuc modulator	SMN2 splice enh	Luc counter	NPC1 prom act	Rab9 prom act
Cc1ccc(NC(=O)C2=C(O)c3ccccc3N(C)S2(=O)=O)cc1	0%	15µM*	17%	7%	0%	3%
Cc1ccc2[nH]c3c(N4CCCCCC4)ncnc3c2c1	-27%	19µM*	-69%	4%	-6%	-15%
Cc1ccc(C(=O)Nc2ccc3c(c2)C(=O)N(CC2CCCO2)C3=O)cc1 (stereo not given)	-10%	4.8µM*	/	/	9%	2%
CC(N1CCOC1=O)S(=O)(=O)c1ccccc1 (stereo not given)	0%	-2%	-7%	-1%	-3%	0%
CN(C)C(=O)c1ccc(COc2ccccc2Br)o1	21µM*	19µM*	8.9µM*	-4%	?	?
Cc1ccc(SCCCCN2C(=O)NC(C)(C)C2=O)cc1	0%	-11%	-11%	-1%	-2%	-5%
FC(F)Oc1ccc(C2N=C(c3ccccc3)NO2)cc1 (stereo not given)	?	4.8µM*	/	/	2.8µM*	1.6µM*
CS(=O)(=O)N(CC(=O)Nc1ccc2c(c1)OCO2)c1ccccc1	8%	3%	-7%	-3%	1%	0%
O=C(C(Cc1ccccc1)N1C(=O)c2ccccc2C1=O)N1CCc2ccccc21 (stereo not given)	-4%	7%	-19%	-1%	1%	-6%
Cc1ccc(-c2nn(-c3ccccc3)cc2/C=N/NC(=O)c2ccc(Br)o2)cc1	-14%	11µM*	-93%	-2%	-3%	6%
CCC(C)NC(=O)c1ccc2c(c1)N(Cc1ccccc1)C(=O)c1ccccc1S2(=O)=O (stereo not given)	/	1%	1%	/	/	/
COc1ccc(NC(=O)N2CCCC(C(=O)NCc3ccccc3F)C2)cc1 (stereo not given)	3%	0%	/	/	-2%	3%
Cc1ccc(C(=O)Nc2ccc(Cl)cc2C(F)(F)F)c(Cl)c1	27%	11µM*	?	1%	26%	?
O=C(O/N=C(/c1ccccc1)c1ccncc1)c1ccc(F)cc1	-3%	-5%	-20%	1%	-5%	-2%
COc1ccc(NC(=O)C(=O)c2cn(CC(=O)N3CCCC3)c3ccccc23)c(OC)c1	?	4.8µM*	/	/	?	?
O=C(NNC(=O)c1cc(-c2ccncc2)nc2ccccc12)Nc1ccc(F)cc1	-10%	?	/	/	7%	12%
COc1ccc(-c2cn3c(n2)sc2cc(C(=O)Nc4ccc(F)cc4Cl)ccc23)cc1	/	19µM*	?	/	/	/
O=C(CSc1nc2cc([N+](=O)[O-])ccc2n1-c1ccc(F)cc1)NC1CCS(=O)(=O)C1 (stereo not given)	-1%	3%	-9%	2%	-4%	1%
Cc1ccc(C(C(=O)NCC2CCCO2)N(C(=O)c2snc(C(N)=O)c2N)c2ccccc2F)o1 (stereo not given)	-17%	-2%	/	/	3%	0%
c1ccc(-c2ccc(-c3nccc4ccccc34)[nH]2)cc1	?	0.15µM*	/	/	?	1µM*
O=C(CSc1nc2ccc(NC(=O)C3CCCCC3)cc2s1)NCC1CCCO1 (stereo not given)	-2%	17µM*	-9%	1%	13%	18%
CCOc1ccc2ncc3c(-c4cccc(OC)c4)nn(-c4ccccc4)c3c2c1	/	-6%	-2%	/	/	/
O=C(Nc1ccc(NC(=O)c2cccs2)cc1)c1cccnc1	1%	5%	8%	-1%	7%	19%
COc1ccccc1/C=C/C(C)=O	-3%	1%	-3%	0%	-2%	-2%
CCCn1c(=S)[nH]c2cc(C(=O)N3CCN(C4CCCCC4)CC3)ccc2c1=O	-2%	1%	/	/	-2%	0%
COc1cc(/C=C2/C(=O)N(c3ccccc3)N=C2C)ccc1OS(=O)(=O)c1ccccc1	3%	-16%	8%	1%	1%	1%
CCc1ccc(NC(=O)Cn2c(=O)n(-c3ccc(OC)cc3)c(=O)c3ccc(C(=O)NCc4ccc(C)cc4)cc32)cc1	/	2%	8%	/	/	/
O=C(Nc1ccc2[nH]ncc2c1)c1ccc(F)cc1	?	8.5µM*	/	/	2.8µM*	2.2µM*
COCCN(CCOC)c1ncnc2c1c(-c1ccccc1)cn2-c1ccc(C)c(Cl)c1	/	-8%	/	/	/	/
